High-throughput results from PubChem.
HEK293 tox – cytotoxicity in counter-screen for GLP-1R inverse agonists. HEK293 cAMP-luciferase reporter cells, luminescence, 24 h. Potency, µM (titrated, usually from 38.3 µM), most hits filed as inhibitors. actives 0.13% (n = 410,000). AID 624418;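 further: loss of luciferase light is scored as toxicity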
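A 23 nL compound transfer followed 12 hours of cell culture at 37 deg C; exposure then lasted 24 hr. Luciferase assay detection reagent was dispensed and plates read for luminescence after a 12 min room-temperature wait.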
KAT2A inh – GCN5L2 (KAT2A) acetyltransferase inhibition. Q92830. GCN5L2 HAT assay, ThioGlo1 CoA-SH fluorescence. Potency, µM (titrated, usually from 58.9 µM), actives largely listed as inhibitors. actives 0.21% (n = 390,000). AID 504327
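Compounds, pin-transferred from DMSO stocks, meet 20nM GCN5L2 for 15 min before the reaction begins with H3(1-25) peptide (75uM) and acetyl-CoA (70uM). Thiol-reactive ThioGlo1 reports CoA release over 20 min at room temperature.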
GLP1R inv ag – acts as inverse agonist at human GLP-1 receptor; HEK293 GLP-1R CRE-luciferase, luminescence, 24 h; GLP-1R form is constitutively active; Potency, µM (top dose mostly 38.3 µM), usual class: inhibitors; actives 1.6% (n = 410,000); P43220; further: nearly all actives have a fitted effect of over 55% in size
Target sequence (P43220 whole entry, looked up): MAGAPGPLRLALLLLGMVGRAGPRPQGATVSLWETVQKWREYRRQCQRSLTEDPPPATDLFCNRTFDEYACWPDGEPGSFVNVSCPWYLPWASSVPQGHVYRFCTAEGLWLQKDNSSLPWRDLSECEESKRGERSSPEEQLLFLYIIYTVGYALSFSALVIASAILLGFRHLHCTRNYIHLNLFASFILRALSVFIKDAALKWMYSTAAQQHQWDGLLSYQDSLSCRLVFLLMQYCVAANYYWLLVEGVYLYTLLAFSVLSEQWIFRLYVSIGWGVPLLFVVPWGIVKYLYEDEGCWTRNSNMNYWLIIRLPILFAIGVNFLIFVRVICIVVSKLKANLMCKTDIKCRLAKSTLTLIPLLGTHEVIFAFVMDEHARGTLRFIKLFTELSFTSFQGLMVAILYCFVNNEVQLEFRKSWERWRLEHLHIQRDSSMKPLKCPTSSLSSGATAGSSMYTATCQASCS
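Readout was luciferase luminescence, measured 12 min after detection reagent at room temperature. Beforehand, GLP-1R reporter HEK293 cells had sat 12 h, then received compounds for 24 hr at 37 deg C.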
GLP1R ag – activates the human GLP-1 receptor. actives 0.007% (n = 380,000). HEK293 GLP-1R CRE-luciferase, luminescence, 4-6 h; cells express a hypersensitive GLP-1R form. AID 624172. Potency, µM (top dose mostly 45.6 µM), hits mostly activators
PTHR1 agonist – PTHR1 (human) receptor agonism. Q03431. HEK293 GP2 PTHR1 cells, GloSensor cAMP luminescence, 1 h. Potency, µM (series often up to 115 µM), usual class: activators. actives 0.075% (n = 410,000). AID 743266; further: nearly all actives have a fitted effect of over 55% in size
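HEK-293-derived GP2 cells expressing PTHR1 and a GloSensor cAMP reporter, 3,000/well, plated overnight, given luciferin plus IBMX (each 0.5 mM as added) for 1 h at 37 °C, then compound for 1 h at 37 °C. Luminescence was read after 15 min at room temperature.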
RGS4 inh – human RGS4 inhibition; P49798; Potency, µM (series often up to 114 µM), usual class: inhibitors; Transcreener GDP fluorescence polarization, RGS4-accelerated GTP hydrolysis; actives 0.039% (n = 390,000); further: nearly all actives have a fitted effect of over 75% in size
Target sequence (P49798 whole entry, looked up): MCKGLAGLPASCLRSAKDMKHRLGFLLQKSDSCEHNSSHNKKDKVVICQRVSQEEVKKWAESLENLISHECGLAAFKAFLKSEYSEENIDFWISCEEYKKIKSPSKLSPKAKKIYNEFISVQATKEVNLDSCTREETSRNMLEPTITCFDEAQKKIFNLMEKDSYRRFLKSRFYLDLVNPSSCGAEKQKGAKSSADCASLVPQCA
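MLSMR compounds (23 nl, pin-transferred) preincubated 10 min at room temperature with a 500nM (2x) first reagent, then RGS4 at 900nM (2x) plus Transcreener GDP mix added; fluorescence polarization (620/688 nm) read before and after 90 min at 30 °C.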
Of the large screens only hits and unclear results are named; the others gave an inactive call; ! = not confirmed by another sample. This is a sample that favours compounds with a hit; in the whole collection about 1.8% have one here. The call rests on the fitted dose curve; in most records, active means well fitted curve in the direction sought with a large enough effect; inconclusive means small, poorly fitted or top-dose-only effect, or another doubt; inactive means no such curve, though single readings can be large; an effect the other way counts as inactive or inconclusive.

O=C(O)CCS(=O)(=O)c1cccc2cccnc12	KAT2A inh inconclusive, PTHR1 agonist inconclusive
COc1ccc(OCC(=O)Nc2ccc3c(c2)N(C)C(=O)c2ccccc2S3)cc1	GLP1R inv ag inconclusive (no result: GLP1R ag)
CC(C)(C)c1ccc(C(=O)NCC2CCCN2S(=O)(=O)c2ccccc2)cc1 (stereo not given)	GLP1R inv ag 5µM
COc1cc(OC)c(-c2c3cc(O)c(=O)cc-3oc3cc(O)c(O)cc23)cc1OC	HEK293 tox inconclusive, GLP1R inv ag 4.5µM, RGS4 inh inconclusive
Cc1ccc(NC(=O)CSc2nc3c(oc4ccccc43)c(=O)n2Cc2ccco2)cc1F	none (no result: GLP1R ag)
CCCCOc1ccccc1C1C(C(N)=O)=C(C)Nc2nnnn21 (stereo not given)	none
COc1ccc2cc(/C=C/C(=O)N3CCN(CC(=O)N4CCCCCC4)CC3)ccc2c1	none
COc1ccc(/C=C2\CCC(C3CCCC3)C2=O)cc1 (stereo not given)	GLP1R ag inconclusive
CS/C(Nc1cc(Cl)ccc1Cl)=C(/C#N)C(=O)c1ccco1	GLP1R inv ag 6.31µM
COc1cccc(CNC(C)(C)CO)c1OCc1ccc(Cl)cc1	GLP1R inv ag 11µM
CCN1CCN(c2ccc(S(=O)(=O)N3CCCCC3)cc2NC(=O)/C=C/c2ccc(OC(F)F)cc2)CC1	HEK293 tox inconclusive, GLP1R inv ag 7.08µM
OC(CN1CCOCC1)c1ccc(F)cc1 (stereo not given)	none
CC(C)(CO)NCc1cccc(OCc2ccc(Cl)cc2)c1	GLP1R inv ag inconclusive
CCOC(=O)c1ccc(N=c2ssnc2Cl)cc1	KAT2A inh 12.6µM, RGS4 inh inconclusive
CCC(=O)NC[C@H](Cc1ccc(OCCc2nc(-c3ccccc3)oc2C)cc1)N/C(C)=C\C(=O)c1ccc(C(F)(F)F)cc1	none (no result: HEK293 tox, GLP1R inv ag, GLP1R ag, PTHR1 agonist, RGS4 inh)
OC(COc1ccc(CNCCc2ccccc2F)cc1)CN1CCCCC1 (stereo not given)	GLP1R inv ag 5.01µM
CCC(C)Sc1cc(-c2nc3ccccn3c2NC2CCCCC2)ccc1OC (stereo not given)	GLP1R inv ag 5.62µM
CC(C)c1c(C(=O)N/N=C/c2cccc3ccccc23)nnn1-c1nonc1N	GLP1R inv ag 6.31µM
Cc1ccccc1C(=O)c1cccn1CC(=O)NCCCN1CC(C)CC(C)C1 (stereo not given)	GLP1R inv ag inconclusive
COc1ccc(OC)c(-c2nn(-c3ccccc3)cc2C(=O)N2CCc3ccccc3C2)c1	GLP1R inv ag 13µM
CCCc1cc(C(=O)N2CCCC(Cc3cccc(Cl)c3)(C(=O)OCC)C2)n(C)n1 (stereo not given)	GLP1R inv ag 11.2µM
CCCNC(=S)N1CCC(Cc2ccccc2)CC1	HEK293 tox inconclusive, GLP1R inv ag 7.1µM
NS(=O)(=O)c1ccc(NC(CNS(=O)(=O)c2ccccc2)c2ccccc2)cc1 (stereo not given)	GLP1R inv ag inconclusive
CC12C(=O)N(c3nccs3)C(=O)C1(C)C1CCC2O1 (stereo not given)	HEK293 tox inconclusive, GLP1R inv ag inconclusive (no result: KAT2A inh)
Cc1cccc(C)c1OCCNC(=O)OCc1ccccc1	GLP1R inv ag 11.2µM
Cc1ccccc1NC(=S)NC(=O)C1CCCCC1	HEK293 tox inconclusive, GLP1R inv ag 8.91µM, RGS4 inh inconclusive
Cc1cc(OCC(=O)N(C)Cc2ccccc2)ccc1Br	GLP1R inv ag 10µM
CC(=O)N/N=C\c1cccc(OC/C=C/c2ccccc2)c1	GLP1R inv ag 3.55µM
CCC1(C)Cc2c(sc3[nH]c(=S)[nH]c(=S)c23)CO1 (stereo not given)	none
CN(CC(=O)Nc1ccc(Cl)cc1)CC(=O)Nc1sc2c(c1C(N)=O)CCC2	GLP1R inv ag 4µM (no result: KAT2A inh, RGS4 inh)
COc1ccc(NC(=O)CNC(=O)C2CCCCC2)cc1OC	PTHR1 agonist inconclusive
O=C1CC(=O)OC(c2ccc([N+](=O)[O-])cc2)O1	HEK293 tox 5.01µM, GLP1R inv ag inconclusive (no result: KAT2A inh, RGS4 inh)
CCOC(=O)C1C(=O)C=C(c2ccccc2)CC1c1ccccc1 (stereo not given)	GLP1R inv ag inconclusive (no result: KAT2A inh)
S=C(NCCc1ccccc1)N1CCc2ccccc2C1	HEK293 tox inconclusive, GLP1R inv ag inconclusive
CN(Cc1ccccc1)S(=O)(=O)c1ccc(NC(=S)NC(=O)C(C)(C)C)cc1	GLP1R inv ag inconclusive, RGS4 inh inconclusive
Cc1nc2c(-c3ccc(Cl)cc3)cnn2c(N)c1-c1ccc(F)cc1	GLP1R inv ag inconclusive
COc1cc(-c2nnc(SCC3(c4ccc(Br)cc4)OCCO3)o2)cc(OC)c1OC	GLP1R inv ag 4µM
COc1cc(/C=C(\C#N)C(=O)Nc2nnc(C(F)(F)F)s2)ccc1OCc1ccc(C(F)(F)F)cc1C(F)(F)F	KAT2A inh 7.9µM, RGS4 inh 19µM (no result: HEK293 tox, GLP1R inv ag, GLP1R ag, PTHR1 agonist)
COc1ccc(N=c2ssnc2Cl)cc1	KAT2A inh 12.6µM
CCCn1c(SCC(=O)N2CCc3ccccc3C2)nc(O)cc1=O	PTHR1 agonist inconclusive
Cc1ccc(C)c(N2CCN(C(=O)c3ccc4[nH]c(C)c(C)c4c3)CC2)c1	GLP1R inv ag 7.94µM (no result: GLP1R ag)
Cc1ccc(C)c(SCC(=O)NCC(c2ccco2)N2CCCCC2)c1 (stereo not given)	GLP1R inv ag 11.2µM
CC(C)(C)OC(=O)N1CCC(c2c(C(=O)N3CCCCC3)cnn2-c2ccc(Cl)cc2)CC1	none (no result: GLP1R ag)
COc1ccc(Nc2nnc(-c3ccc(O)cc3)c3ccccc23)cc1	GLP1R inv ag inconclusive, PTHR1 agonist inconclusive
CCCNC(=O)c1ccc2c(c1)nc(C)n2-c1cccc(Cl)c1	none
CCCCn1c(-c2cccs2)nc2nc3ccccc3nc21	none
Cc1ccc(NC(CNS(=O)(=O)c2ccc(Cl)cc2)c2ccccc2)cc1 (stereo not given)	GLP1R inv ag inconclusive
CC1CCc2onc(C(=O)N3CCN(c4ccc(F)cc4)CC3)c2C1 (stereo not given)	none (no result: GLP1R ag)
COc1cc(NC(=O)N2CCC3(CC2)Nc2cc(F)ccc2-n2cccc23)cc(OC)c1OC	GLP1R inv ag inconclusive (no result: GLP1R ag)
COc1ccc(C2=Nn3c(nnc3-c3ccncc3)SC2)cc1	none
COc1ccc(N=C2SCC(=O)N2C)cc1	none (no result: KAT2A inh, RGS4 inh)
COc1ccc(N2CCC(CNC(=O)Nc3ccc(C)c(C)c3)C2)cc1 (stereo not given)	GLP1R inv ag 6.3µM
COc1ccc(Nc2ncnc3c2c(C)c(C)n3CCCN(C)C)cc1	GLP1R inv ag 11µM
CC(=NNC(=S)N1CC2CCC(CC2)C1)c1ccccn1	HEK293 tox 6.31µM, GLP1R inv ag inconclusive (no result: KAT2A inh, RGS4 inh)
Fc1cccc(Cn2cc(C(=S)N3CCCCC3)c3ccccc32)c1	GLP1R inv ag 7.9µM
O=C(Nc1n[nH]c(=S)s1)c1ccco1	KAT2A inh 31.6µM, RGS4 inh inconclusive
